The values that follow come from PubChem BioAssay (NCI).

Compounds without any hit were thinned out: in the full panel of roughly 83,000, 20% have a hit.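 Results are percent growth after 48 hours of single-concentration exposure. 100 means growth as in untreated cells, lower positive values show inhibition; negative values down to -100 show cell death.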 Calls of active or inactive are those of the source. Rule for the calls: active = growth percent below 10; inactive = the rest.

The experiment concerns HL-60(TB) leukemia. Description: NCI-60 one-dose screen, 48 h (100 = growth as untreated, 0 = no growth, -100 = all killed). To be noted: 10 µM unless noted.
Regarding `Cc1ccc2c(c1)n([O-])c1cc(Cl)ccc1[n+]2=O`, the growth was 67.8% (inactive).
On to `CC1Cc2c(ncn3c(-c4ccc(F)cc4)nnc23)N(C)c2ccccc21` (stereo not given), for which the growth was 91.2% (inactive).
In the case of `CCCCN(CCCC)c1cc(C(=O)CCCCCN)c2ccccc2n1`, the growth was -67.9% (active).
For the compound `CC(C)(C#N)N1CCN(c2ccccc2Cl)CC1`, the growth is 103% (inactive).
Regarding `N/C(=N\c1nc2ccccc2s1)NC(=O)Nc1ccccc1`, the growth was 12.8% (inactive).
Turning to `COc1ccccc1C(=O)NC(=S)Nc1ccc(-c2nc3ccccc3[nH]2)cc1`, the growth is 59.7% (inactive).
As to `Cc1ccc(NC2CC(=O)N(c3c(C)cc(C)cc3C)C2=O)c(C)c1` (stereo not given), the growth was 102% (inactive).
As for `O=C1C=CC(=O)N1c1ccc(I)cc1Cl`, the growth is 97.9% (inactive).
As to `COc1cc2c(/C=C3\C(=O)Nc4ccc(Br)cc43)c(Cl)n(C)c2cc1C`, the growth was -13.1% (active).
For `Cc1ccnc2c(NC(C)CCCN)cc(O)c(O)c12` (stereo not given), the growth was 7.56% (active).
The result for `CS(=O)(=O)N(c1cc(-c2ccc3ncnc(Nc4cccc(Cl)c4)c3c2)cnc1Cl)S(C)(=O)=O` reads 8.46% (active).
In the case of `COC(=O)CCC1=C(C)/C(=C/c2[nH]c(-c3ccc[nH]3)cc2OC)N=C1C`, the growth was -23.3% (active).
In the case of `COc1ccc2[nH]c(=O)c3c4ccccc4cn3c2c1`, the growth was -28.4% (active).
As for `COc1cccc2c1C(=O)c1c(O)c3c(c(O)c1C2=O)C[C@](O)(C(=O)CO)C[C@H]3O[C@@H]1C[C@@H](NC(=O)CCCN(C)C2(c3ccc(F)cc3)CC3CCC2C3)[C@H](O)[C@@H](C)O1` (stereo not given in full), the growth was 76% (inactive).
Consider `C#CC(F)(F)[C@]1(O)CCC2C3CCC4=CC(=O)CCC4=C3[C@@H](c3ccc(N(C)C)cc3)C[C@@]21C` (stereo not given in full), for which the growth is 56% (inactive).
